Measurements as given in PubChem BioAssay (NCI).
Compounds without any hit were thinned out: in the full panel of roughly 83,000, 20% have a hit.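 Note: values are percent growth. 100 is the growth of untreated cells, values between 100 and 0 indicate rising inhibition; between -100 and 0 indicates cell death.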 Activity calls are given as the source filed them. How the source made its calls: active means growth percent below 10; inactive means the rest.

Key:
Experiment in all cases: NCI-60 one-dose screen, 48 h (100 = growth as untreated, 0 = no growth, -100 = all killed)
Details in all cases: 10 µM unless noted
[1] = tested on: NCI-H23 lung
[2] = tested on: NCI-H226 lung
[3] = tested on: NCI-H322M lung
[4] = tested on: HOP-62 NSCLC
[5] = tested on: NCI-H460 lung
[6] = tested on: HOP-92 NSCLC
[7] = tested on: NCI-H522 lung
[8] = tested on: A549/ATCC NSCLC
[9] = tested on: 786-0 renal
[10] = tested on: COLO 205 colon

Measured: growth

CC(C)=CCNc1ncnc2c1ncn2C1OC(CO)C(O)C1O (stereo not given)
active: [1] -19.3% [1 mM] | [2] -70.3% [1 mM] | [3] -4.69% [1 mM] | [4] -17.3% [1 mM] | [5] 2.5% [1 mM] | [6] -77.2% [1 mM] | [7] -54.2% [1 mM] | [8] -8.25% [1 mM] | [9] -31.4% [1 mM] | [10] -6.05% [1 mM]

CSC(SC)=C(C#N)c1nc2ccccc2s1
inactive: [1] 58.3% | [2] 59% | [3] 79.4% | [4] 72.5% | [5] 57.7% | [8] 74.8% | [9] 61.8% | [10] 112%
active: [6] -12.8% | [7] 6.27%

O=C(Nc1cnc(Nc2ccc(N3CCOCC3)nc2)nc1Oc1ccc(C(F)(F)F)cc1)c1ccncc1
inactive: [1] 70% | [2] 92.8% | [3] 87.3% | [4] 93.1% | [5] 74.3% | [6] 94.1% | [7] 82.8% | [8] 80.5% | [9] 96.8% | [10] 99.8%

CCN1C(=O)N(CC)C2C1N=C(SCc1ccc(Cl)cc1)N2/N=C/C=C/c1ccccc1OC (stereo not given)
inactive: [1] 78.2% | [2] 75% | [3] 97.1% | [4] 70% | [5] 85.6% | [6] 50.6% | [7] 34.1% | [8] 53.7% | [9] 86.2% | [10] 59.7%

Cc1ccc(-c2nc(N3CCNCC3)c3oc(-c4ccc(C)cc4)nc3n2)cc1
inactive: [1] 75.6% | [2] 97.6% | [3] 47.9% | [4] 76.1% | [6] 88.9% | [7] 76.1%
active: [5] -68.3% | [8] -83.3% | [9] -92.2% | [10] -81.2%

Cc1ccc(-c2nc(/C=C3/C(=O)Nc4ccc(F)cc43)c3ccccn23)cc1
inactive: [1] 77.1% | [2] 95.2% | [3] 91.6% | [4] 92.8% | [5] 36% | [6] 82.2% | [7] 62.7% | [8] 81.8% | [9] 112% | [10] 81.9%

Cc1ccc(C2CC(c3nc(-c4ccc(Cl)cc4)oc3C)=NN2C(=O)c2ccncc2)cc1 (stereo not given)
inactive: [1] 85.8% | [2] 88.3% | [3] 93.3% | [4] 99.3% | [5] 92.7% | [6] 80% | [7] 80.8% | [8] 84.4% | [9] 79.5% | [10] 107%

N=C(N)c1ccc(-c2ccc(-c3ccccc3)s2)cc1
inactive: [1] 85.5% | [2] 103% | [3] 49.2% | [4] 74.6% | [6] 73.2% | [8] 60.1% | [9] 78.8%
active: [5] -16.6% | [7] -26.5% | [10] -42.9%

CN1C(=O)/C(=C/c2ccc(C(=O)Nc3ncc(Cc4cccc(Cl)c4)s3)cc2)SC1=S
inactive: [1] 59.5% | [2] 64.5% | [3] 76.2% | [4] 62.9% | [5] 20.3% | [6] 71.9% | [7] 57.5% | [8] 56% | [9] 63.4% | [10] 57.8%

Cc1nc2c(=O)nc3s/c(=C\c4ccco4)c(=O)n3c2nc1C
inactive: [1] 96.8% | [2] 97% | [3] 93.5% | [4] 94.8% | [5] 101% | [6] 85.8% | [7] 85.1% | [8] 81.2% | [9] 97.1% | [10] 116%

Cc1ccc(C)c(/C=C2\CN(C(=O)OC(C)(C)C)C/C(=C\c3cc(C)ccc3C)C2=O)c1
inactive: [1] 49.7% | [2] 89% | [3] 93.9% | [4] 93.4% | [5] 45.3% | [6] 91.3% | [7] 46.1% | [8] 80.5% | [9] 74.5% | [10] 30.9%

Cc1c2ccncc2c(C)c2c1c1cc(CO)ccc1n2C
active: [1] 6.65% | [2] -49.2% | [3] 3.23% | [4] -19.6% | [5] -35.4% | [6] -5.78% | [8] 2.79% | [9] 1.95% | [10] -39%
inactive: [7] 21.1%

COc1ccc(C(=O)/C=C/c2ccc(N3CCCCC3)cc2)cc1OC
inactive: [1] 92.5% | [2] 72.7% | [3] 91.5% | [4] 98.3% | [5] 97.9% | [6] 69.9% | [7] 84.4% | [8] 90% | [9] 103% | [10] 100%

CN(CCC(=O)c1ccccc1)CCC(=O)c1ccccc1
active: [7] -87.7%
inactive: [1] 91.5% | [2] 97.4% | [3] 96.4% | [4] 100% | [5] 97.9% | [6] 72.6% | [8] 97.7% | [9] 65.4% | [10] 89.3%

Cc1ccc(C(=O)c2ccc(CC(=O)N=Nc3c(O)[nH]c4ccc(Br)cc34)n2C)cc1
inactive: [1] 76.1% | [2] 77.9% | [3] 92% | [4] 89.6% | [5] 104% | [6] 106% | [7] 84.1% | [8] 87.2% | [9] 97.6% | [10] 106%

CN(C)c1ccc(-c2nc(-c3ccccc3)c(-c3ccccc3)[nH]2)cc1
inactive: [1] 92.2% | [2] 106% | [3] 85.9% | [4] 100% | [5] 88.9% | [6] 52.2% | [7] 77.4% | [8] 99.5% | [9] 94.6% | [10] 129%

O=C1c2ccccc2C(=O)c2c1c(C(=O)NCc1ccccc1)c1ccccn21
inactive: [1] 101% | [2] 100% | [3] 99.4% | [4] 94.4% | [5] 107% | [6] 91.7% | [7] 73.4% | [8] 76.8% | [9] 94.5% | [10] 108%

O=C1c2ccccc2C(=O)c2c1cc1c(c2[N+](=O)[O-])OCO1
inactive: [2] 25.9% | [3] 46.9% | [8] 49% | [10] 48%
active: [1] 4.14% | [4] 3.82% | [5] 3.42% | [6] -3.71% | [7] -46.6% | [9] 2.64%

O=S1(=O)C=C(c2ccccc2)C(c2ccccc2)=C1
inactive: [1] 60.1% | [2] 44.7% | [3] 90.8% | [4] 54.3% | [5] 36.5% | [8] 70.9%
active: [6] -1.68% | [7] -70.7% | [9] 3.9% | [10] -88.5%

Cc1ccc(S(=O)(=O)c2nc(-c3ccccc3)oc2Sc2nc3ccccc3s2)cc1
inactive: [1] 20.9% | [2] 48.6% | [3] 94% | [4] 97.1% | [5] 68.1% | [6] 73.9% | [7] 54.1% | [8] 101% | [9] 35.3% | [10] 102%

COc1cccc(CNc2c3ccccc3nc3ccccc23)c1
inactive: [1] 37.3% | [2] 48.1% | [3] 44% | [4] 46.5% | [5] 10% | [6] 25.5% | [7] 61.7% | [8] 30.2% | [9] 37.3%
active: [10] 9.63%

CCOC(=O)C1=C(C)/C(=C\c2[nH]c(C)c(C(=O)OCC)c2C)N=C1C
inactive: [1] 80.2% | [2] 94.3% | [3] 93.5% | [4] 83.2% | [5] 102% | [6] 103% | [7] 75.4% | [8] 86.7% | [9] 98.9% | [10] 85.2%

O=C(NCc1cccc(CNC(=O)Nc2nc3ccccc3[nH]2)c1)Nc1nc2ccccc2[nH]1
active: [1] -65.1% | [2] -22.2% | [3] -7.92% | [4] -46.2% | [5] -52.9% | [6] -27.7% | [7] 1.54% | [8] -42.5% | [9] -42.8% | [10] -2.34%

CCN1C(=O)N(CC)C2C1NN=c1s/c(=C3\C(=O)N(CC(C)C)c4ccccc43)c(=O)n12 (stereo not given)
active: [5] 5.36% | [7] -2.72%
inactive: [1] 31.1% | [2] 61.5% | [3] 58.1% | [4] 45.6% | [6] 66.3% | [8] 21.6% | [9] 37.2% | [10] 17.6%

CC1C(/C=N/NC(N)=S)C(C#N)(C#N)C1(C#N)C#N (stereo not given)
inactive: [1] 101% | [2] 101% | [3] 102% | [4] 105% | [5] 99.8% | [6] 92.9% | [7] 99.4% | [8] 100% | [9] 104% | [10] 115%

COc1cc(/C=C2\CN(S(=O)(=O)c3ccccc3)C/C(=C\c3cc(CN4CCCCC4)c(O)c(OC)c3)C2=O)cc(CN2CCCCC2)c1O
active: [1] -74.7% | [3] -30.1% | [5] -62.6% | [6] -65.2% | [7] -46.8% | [9] -68.8% | [10] -4.52%
inactive: [2] 43.4% | [4] 104% | [8] 12.1%

COc1cc(/C=N/Nc2ccc(Br)cc2)cc(OC)c1OC
inactive: [1] 75.8% | [2] 80.1% | [3] 66.3% | [4] 93.1% | [5] 31.1% | [6] 98.2% | [7] 39.8% | [8] 54.9% | [9] 77.8% | [10] 86.9%
